Inconclusive results are not listed. Values without a mark were called inactive. Calls follow the shape of the dose curve; as a rule, active = well fitted inhibition curve with a large enough effect in the repeat runs; inconclusive = weak or mixed curves, or effect the other way; inactive = no such curve, though single readings can be large or run the other way.
Assay: qHTS assay to identify small molecule antagonists of the retinoic acid receptor (RAR) signaling pathway (AID 1159552; also: nearly all actives have a fitted effect of over 50% in size)
Details: C3RL4 RARE luciferase reporter, retinol-stimulated, 6 h; series mostly up to 92.4 µM; activity, negative = inhibition: at the top concentration
From the text: National Center for Advancing Translational Sciences [NCATS]
NIH Chemical Genomics Center [NCGC]
U.S. Environmental Protection Agency [EPA]
National Institutes of Environmental Health Sciences [NIEHS]
National Toxicology Program [NTP]
U.S. Food and Drug Administration [FDA]
All-trans Retinoic acid (atRA) is the potent natural metabolite of retinol and plays an important role in normal embryonic development and maintenance of cellular phenotype in adult animals. atRA is the activating ligand for the retinoic acid receptors (RARs) which form heterodimers with retinoid X receptors (RXRs) on the retinoic acid response element (RARE). Through activation of the RAR/RXRs nuclear receptors, atRA regulates the transcription of a large number of protein-coding genes and regulatory RNAs. Intracellular levels of atRA are controlled by the retinol signaling pathway (RSP) that regulates the biosynthesis and catabolism of atRA to maintain physiological levels. Chemicals that interfere with the RSP can cause abnormal intracellular levels of atRA and therefore are potential developmental toxicants. To assess compounds for the potential adverse effect on embryonic development through interfering with retinol signaling, a cell-based RARE luciferase reporter gene assay was used. C3RL4 cell line (OARSA/CFSAN/FDA, Laurel, MD) was used to screen Tox21 10K compound library for identifying inhibitors of the RSP.
Tox21 Assay Protocol Summary:
C3RL4 cells were seeded at 1,000/well in 4 uL of assay medium into white solid 1,536-well tissue culture plates (Greiner Bio-One North America Inc. Monroe, NC) using a Multidrop Combi (Thermo Scientific, Waltham, MA) dispenser. After incubation at 37 C and 5% CO2 for an overnight, 23 nL of compounds dissolved in DMSO, positive control or DMSO only were transferred by a Pintool station (Kalypsys, San Diego, CA). One ul of 1 uM (final concentration) of Retinol was added right after the compound addition by using a Flying Reagent Dispenser (FRD) (Aurora Discovery, San Diego, CA). After 6 hr incubation at 37 C and 5% CO2, 5 uL of Amplite Luciferase reagent (AAT Bioquest Inc. Sunnyvale, CA) was added to each assay plate using an FRD. Luminescence was quantified on a ViewLux plate reader (PerkinElmer, Waltham, MA) after 30 min incubation at room temperature.
% is scaled to controls: 0 for no effect and ±100 for the full control effect.

Structure (SMILES)	activity, negative = inhibition
CCNC(=O)/C=C/c1cccc(Br)c1	67.2% [at 42.5 µM]
CCCCCCCCOC(C)=O	8.53%
COC(=O)CCC(=O)O	9.21%
CCCCCC1CCCC(=O)O1 (stereo not given)	2.91%
O=C(O)CCNC(=O)c1ccccc1	-1% [at 42.5 µM]
O=C(O)Cc1cccc(-c2cc(CCCCCCc3ccc(O[C@H]4O[C@H](CO)[C@@H](O)[C@H](O)[C@@H]4O)c(-c4cccc(CC(=O)O)c4)c3)ccc2O[C@H]2O[C@H](CO)[C@@H](O)[C@H](O)[C@@H]2O)c1	-0.764% [at 0.349 µM]
CCCCCCCC/C=C\CCCCCCCC(=O)OC[C@@H](O)[C@H]1OC[C@H](O)[C@H]1O	6.52%
Cc1ccc(C(=O)C(=O)O)cc1C	4.99% [at 42.5 µM]
CC(=O)Nc1ccc(C)cc1	-5.44%
NCCc1ccn[nH]1	7.33% [at 42.5 µM]
Cc1oc(=O)oc1CN1CCN(c2cc3c(cc2F)c(=O)c(C(=O)O)c2n3C(C)S2)CC1 (stereo not given)	-8.53% [at 42.5 µM]
Nc1cc(S(=O)(=O)O)ccc1S(=O)(=O)O	15%
Cc1ccc(S(=O)(=O)NC(=O)NC2CCCCCCC2)cc1	9.01% [at 42.5 µM]
CCCCCCCC[Si](OCC)(OCC)OCC	-8.35%
CC(=O)c1ccc(OCC(=O)N2CCCCC2)cc1	116% [at 42.5 µM]
NS(=O)(=O)c1cc2c(cc1Cl)NC(C(Cl)Cl)NS2(=O)=O (stereo not given)	3.32% [at 42.5 µM]
CCCCCN(CCCOC)C(=O)C(CCC(=O)O)NC(=O)c1ccc(Cl)c(Cl)c1 (stereo not given)	-2.12% [at 42.5 µM]
O=C(O)c1ccccc1C(=O)Nc1ccc(S(=O)(=O)Nc2nccs2)cc1	3.55% [at 42.5 µM]
C[CH2][Ge]([Cl])([CH2]C)[CH2]C	-5.04%
C=CCOCC(CO)(COCC=C)COCC=C	2.4% [at 42.5 µM]

Structure (SMILES)	activity, negative = inhibition
CC(=O)OCCCc1ccccc1	-1.43%
CCCCC(CC)COC(=O)c1ccccc1 (stereo not given)	2.18%
CCCCCCCCCCCCOC(C)=O	-6.98%
O=CN1CCOCC1	-7.36%
CC(C)COC(=O)COc1ccc(Cl)cc1Cl	13.2%
Cc1c(C(C)C)c(=O)n(-c2ccccc2)n1C	-18.1% [at 42.5 µM]
CC1(N)CCC(C(C)(C)N)CC1 (stereo not given)	9.68%
CO[Si](CCCCl)(OC)OC	-4.2%
CC(=O)c1ccc2c(c1)CCCC2	9.39%
FC(F)(F)/C(=N\OCC1OCCO1)c1ccc(Cl)cc1	8.97%
Cc1ncc([N+](=O)[O-])n1CC(O)CCl (stereo not given)	3.07% [at 42.5 µM]
CCN(Cc1cccc(S(=O)(=O)O)c1)c1ccccc1	-1.84%
Cn1c(=O)c2c(ncn2CC2OCCO2)n(C)c1=O	7.84% [at 42.5 µM]
CCCCCCCCCCCCCCCC(=O)NCCO	1.55% [at 42.5 µM]
CC(=O)OCC(=O)[C@@]1(O)[C@H](OC(C)=O)C[C@H]2[C@@H]3CCC4=CC(=O)C=C[C@]4(C)[C@@]3(F)[C@@H](O)C[C@@]21C	-15% [at 42.5 µM]
C=COCCOCCOC=C	-0.585%
Nc1cc(C(=O)O)ccc1Cl	-0.334%
CCCCOC(=O)C(=O)OCCCC	8.79%
CCCOCCOCCOCCO	-3.12%
C=C[C@@H](C)CCC=C(C)C	12.1%

— PubChem BioAssay (Tox21)
